In ChEMBL document CHEMBL4808148, “HDAC6 screening dataset using tau-based substrate in an enzymatic assay yields selective inhibitors and activators” (2021) one finds inhibition data, which are given here for 62 molecules.

The structures appear in SMILES notation. In all, about 5,600 compounds went through this assay and about 390 (7%) showed an effect of 50% or more. The sample as a whole holds a higher share of strong results than the screen did. Non-standard residues stand in square brackets, D forms with d. Residues, ends and D or L forms follow the SMILES beside them.

This assay addresses T1, Protein deacetylase HDAC6 (Homo sapiens) (UniProt Q9UBN7).
T1 sequence (whole entry): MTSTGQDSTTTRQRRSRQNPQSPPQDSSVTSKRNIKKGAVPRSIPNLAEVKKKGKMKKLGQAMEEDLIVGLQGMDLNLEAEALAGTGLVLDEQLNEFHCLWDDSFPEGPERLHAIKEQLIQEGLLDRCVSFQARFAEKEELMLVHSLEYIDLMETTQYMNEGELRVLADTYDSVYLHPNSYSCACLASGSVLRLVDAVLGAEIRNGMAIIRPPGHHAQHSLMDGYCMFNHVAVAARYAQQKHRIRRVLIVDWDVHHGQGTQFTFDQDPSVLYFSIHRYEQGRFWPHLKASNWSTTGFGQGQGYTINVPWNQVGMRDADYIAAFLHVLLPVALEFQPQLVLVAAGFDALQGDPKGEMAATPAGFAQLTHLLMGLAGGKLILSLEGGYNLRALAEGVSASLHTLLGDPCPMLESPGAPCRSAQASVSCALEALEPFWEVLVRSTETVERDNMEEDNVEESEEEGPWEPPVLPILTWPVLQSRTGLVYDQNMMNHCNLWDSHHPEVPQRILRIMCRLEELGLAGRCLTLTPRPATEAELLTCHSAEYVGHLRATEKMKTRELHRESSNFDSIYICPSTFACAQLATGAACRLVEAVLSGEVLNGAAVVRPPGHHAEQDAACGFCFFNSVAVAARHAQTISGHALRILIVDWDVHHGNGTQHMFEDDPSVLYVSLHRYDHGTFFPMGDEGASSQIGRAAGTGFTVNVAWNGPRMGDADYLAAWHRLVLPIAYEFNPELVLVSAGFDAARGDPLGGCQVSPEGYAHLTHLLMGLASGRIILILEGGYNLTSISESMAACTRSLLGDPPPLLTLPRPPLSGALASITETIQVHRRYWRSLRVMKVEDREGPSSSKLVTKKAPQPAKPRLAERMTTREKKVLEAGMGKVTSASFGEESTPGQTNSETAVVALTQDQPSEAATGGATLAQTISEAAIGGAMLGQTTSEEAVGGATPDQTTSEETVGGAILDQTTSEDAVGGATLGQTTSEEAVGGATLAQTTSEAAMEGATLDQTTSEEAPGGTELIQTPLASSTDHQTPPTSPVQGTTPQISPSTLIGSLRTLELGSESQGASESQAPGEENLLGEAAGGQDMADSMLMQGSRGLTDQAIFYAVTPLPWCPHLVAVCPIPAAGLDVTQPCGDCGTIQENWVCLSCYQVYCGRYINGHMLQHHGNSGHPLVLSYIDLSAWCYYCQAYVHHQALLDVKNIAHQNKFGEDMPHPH
As to conditions: at 10 µM.
What is called inhibition is the drop in the measured response relative to a control, in per cent. `CS(=O)(=O)c1ccc(-c2cc(Br)sc2-c2ccc(F)cc2)cc1`: the inhibition is -5.78%.

In the case of `O=C(Cn1ccnc1[N+](=O)[O-])NCc1ccccc1`, the inhibition is 32.3%.

Turning to `Nc1ccc2ncnc(NCCc3ccc(Oc4ccccc4)cc3)c2c1`, the inhibition was 58%.

For `CS(=O)(=O)Nc1ccc([N+](=O)[O-])cc1Oc1ccccc1`, the inhibition is 1.72%.

Turning to `CCCCN1CC(O)C(O)C(O)C1CO` (configuration not stated), the inhibition was -6.7%.

Consider `CN1CCC(Nc2ncc3ncnc(Nc4ccc(F)c(Cl)c4)c3n2)CC1`, for which the inhibition was 20.6%.

For `O=C(c1ccc(C(=O)N2CCC(N3CCCC3)CC2)c(Nc2ccccc2)c1)N1CCC(N2CCCC2)CC1`, the inhibition was 28.5%.

Regarding `Cc1c(-c2ccccc2F)[nH]c(N)c1C#N`, the inhibition is 28.6%.

Turning to `Nc1nc2ccc(OC(F)(F)F)cc2s1`, the inhibition was 72.9%.

For `CNCCC=C1c2ccccc2C=Cc2ccccc21`, the inhibition was 15.7%.

With `CCCc1c(OCC(O)COc2ccc3c(=O)cc(C(=O)O)oc3c2CCC)ccc(C(C)=O)c1O` (configuration not stated), the inhibition worked out at 22.7%.

On to `CCCCCN1CCC(C(N)=O)CC1`, for which the inhibition was 3.67%.

For `CNC(=O)c1cc2c(cn1)[nH]c1ccccc12`, the inhibition was 71.2%.

As for `Cc1cccc(C)c1NC(=O)CC12CCCN1CCC2`, the inhibition amounted to -8.45%.

For `CC(C)[C@H](C(=O)Nc1ccc(C(=O)NO)cc1)c1ccccc1`, the inhibition came to 101%.

In the case of `Nc1nc(=O)c2c([nH]1)NC[C@H](CNc1ccc(C(=O)N[C@@H](CCC(=O)O)C(=O)O)cc1)N2C=O`, the inhibition is 3.47%.

With `CCC(=O)OCC(=O)C1(OC(=O)CC)C(C)CC2C3CCC4=CC(=O)C=CC4(C)C3(Cl)C(O)CC21C` (configuration not stated), the inhibition amounted to 5.48%.

As for `N[C@H](CSC(c1ccccc1)(c1ccccc1)c1ccccc1)C(=O)O`, the inhibition was -3.09%.

On to `O=C(O)/C=C/c1ccc(-c2ccc(O)c(C34CC5CC(CC(C5)C3)C4)c2)cc1`, for which the inhibition is 30.5%.

For `COC1=C(OC)C(=O)C(C/C=C(\C)CC/C=C(\C)CC/C=C(\C)CC/C=C(\C)CC/C=C(\C)CC/C=C(\C)CC/C=C(\C)CC/C=C(\C)CC/C=C(\C)CCC=C(C)C)=C(C)C1=O`, the inhibition was 4.15%.

In the case of `Cn1c(=O)c2c(ncn2CCOC(=O)C(C)(C)Oc2ccc(Cl)cc2)n(C)c1=O`, the inhibition is 23.6%.

Turning to `C[C@]12C=CC(=O)C=C1CC[C@@H]1[C@@H]2[C@@H](O)C[C@@]2(C)[C@H]1CC[C@]2(O)C(=O)CO`, the inhibition came out at 1.72%.

`Nc1c2c(nc3c1CCC3)CCCC2`: the inhibition is 13%.

As for `CCCCCCCN(CC)CCCC(O)c1ccc(NS(C)(=O)=O)cc1` (configuration not stated), the inhibition came to 30.4%.

Take `Cc1nc2c(OCc3ccccc3)cccn2c1CC#N`: the inhibition stood at 76.9%.

For the molecule `C#CCN[C@@H]1CCc2ccccc21`, the inhibition came to 54%.

With `CNc1nc(NCc2ccc(NS(C)(=O)=O)cc2Cl)cc(-c2ccccn2)n1`, the inhibition is 13.6%.

In the case of `O=C1CNC(=O)CN1`, the inhibition came out at 16.6%.

For the molecule `CC(C)c1onc(-c2c(Cl)cccc2Cl)c1COc1ccc(/C=C/c2cccc(C(=O)O)c2)c(Cl)c1`, the inhibition is 3.22%.

With `Cn1ccnc1S`, the inhibition was found to be -0.6%.

As to `Cc1cc(C)c(S(=O)(=O)Nc2cccc(C(F)(F)F)c2)c(C)c1`, the inhibition was 97.6%.

For the molecule `Cc1ccc(Sc2ccccc2N2CCNCC2)c(C)c1`, the inhibition amounted to -7.14%.

As to `CC(C)(C)c1cc(NC(=O)Nc2ccc(-c3cn4c(n3)sc3cc(OCCN5CCOCC5)ccc34)cc2)no1`, the inhibition was 1.57%.

On to `CC(=O)NCC(=O)N[C@H](CCC(=O)O)C(=O)O` (Ac-Gly-[dE]-OH), for which the inhibition came out at 1.3%.

As to `Cc1c(C)c2c(c(C)c1O)CCC(C)(C)O2`, the inhibition was determined as 20.7%.

For `CN(C)CC/C=C1\c2ccccc2CSc2ccccc21`, the inhibition stood at 33.1%.

On to `NC(C(=O)O)c1nnn[nH]1` (racemic), for which the inhibition came to 4.47%.

Regarding `COc1ccc(CC2NCCc3c2[nH]c2ccc(C)cc32)c(Cl)c1OC` (configuration not stated), the inhibition worked out at -1.23%.

With `CCCCc1ccc2[nH]c(NC(=O)OC)nc2c1`, the inhibition was 48%.

On to `CN1CCCC(CC2c3ccccc3Sc3ccccc32)C1` (configuration not stated), for which the inhibition amounted to 34.4%.

`N=C(N)NN=C1C=CC(=NNC(N)=S)C=C1`: the inhibition stood at 8.3%.

For `COc1ccc(-c2nc3cc(C4=NNC(=O)CC4C)ccc3[nH]2)cc1` (configuration not stated), the inhibition is 87.1%.

`CC(C)(COP(=O)(O)OP(=O)(O)OC[C@H]1O[C@@H](n2cnc3c(N)ncnc32)[C@H](O)[C@@H]1OP(=O)(O)O)[C@@H](O)C(=O)NCCC(=O)NCCS`: the inhibition is 15.2%.

With `COc1ccc(OC)c(CN(C(C)=O)c2cc(F)ccc2Oc2ccccc2)c1`, the inhibition stood at 1.27%.

Turning to `Cc1ccc(S(=O)(=O)NC2c3ccccc3Oc3ccccc32)cc1`, the inhibition came to 0.27%.

Turning to `O=C(O)CCCCCCCCC(=O)O`, the inhibition amounted to 0.61%.

In the case of `CN1CCN(CCCCN2C(=O)CN(/N=C/c3ccc(-c4ccc(Cl)cc4)o3)C2=O)CC1`, the inhibition is -7.57%.

With `O=C(O)CCC/C=C\CC1C(O)CC(O)C1/C=C/C(O)COc1cccc(Cl)c1` (racemic), the inhibition stood at 7.35%.

Regarding `C[C@@H]1CCO[C@H]2Cn3cc(C(=O)NCc4ccc(F)cc4F)c(=O)c(O)c3C(=O)N12`, the inhibition was -3.66%.

For the molecule `O=C(NC1CCC1)c1ccc(C#Cc2cccc(F)c2)nc1`, the inhibition was found to be 53.6%.

Take `C=CC1=C(C)c2cc3[nH]c(cc4nc(cc5[nH]c(cc1n2)c(C)c5CCC(=O)O)C(CCC(=O)O)=C4C)c(C)c3C=C`: the inhibition was 21.1%.

In the case of `CCCCCCCCCCCCCCCC(=O)N[C@@H](CCC(=O)NCCCC[C@H](NC(=O)[C@H](C)NC(=O)[C@H](C)NC(=O)[C@H](CCC(N)=O)NC(=O)CNC(=O)[C@H](CCC(=O)O)NC(=O)[C@H](CC(C)C)NC(=O)[C@H](Cc1ccc(O)cc1)NC(=O)[C@H](CO)NC(=O)[C@H](CO)NC(=O)[C@@H](NC(=O)[C@H](CC(=O)O)NC(=O)[C@H](CO)NC(=O)[C@@H](NC(=O)[C@H](Cc1ccccc1)NC(=O)[C@@H](NC(=O)CNC(=O)[C@H](CCC(=O)O)NC(=O)[C@H](C)NC(=O)[C@@H](N)Cc1cnc[nH]1)[C@@H](C)O)[C@@H](C)O)C(C)C)C(=O)N[C@@H](CCC(=O)O)C(=O)N[C@@H](Cc1ccccc1)C(=O)N[C@H](C(=O)N[C@@H](C)C(=O)N[C@@H](Cc1c[nH]c2ccccc12)C(=O)N[C@@H](CC(C)C)C(=O)N[C@H](C(=O)N[C@@H](CCCNC(=N)N)C(=O)NCC(=O)N[C@@H](CCCNC(=N)N)C(=O)NCC(=O)O)C(C)C)[C@@H](C)CC)C(=O)O`, the inhibition turned out to be 102%.

Turning to `N#C/C(=C\c1ccc(O)c(O)c1)C(=O)OCCc1cccs1`, the inhibition was 40.4%.

On to `COC(=O)/C=C/c1cccc(N(Cc2ccc(-c3ccc(N(C)C)cc3)cc2)C(=O)C2CCCCC2)c1`, for which the inhibition stood at -3.18%.

As to `COc1ccc(-c2ccc(=N)n(CCCC(=O)O)n2)cc1`, the inhibition was 8.71%.

`COC(=O)Nc1nc2cc(Sc3ccccc3)ccc2[nH]1`: the inhibition stood at 65.2%.

For `COc1cc(Nc2nc3ccccc3nc2NS(=O)(=O)c2ccc(NC(=O)c3ccc(C)c(OC)c3)cc2)cc(OC)c1`, the inhibition worked out at 17.4%.

Regarding `CC#CCOC(=O)c1c(C)nc2sc3c(c2c1N)CCC(O)C3` (configuration not stated), the inhibition was 72.4%.

For `N#CC(c1ccnc(OCc2ccc(CN3CCOCC3)cc2)n1)c1nc2ccccc2s1` (configuration not stated), the inhibition was 73.7%.

As for `COc1cc2c(cc1NS(=O)(=O)c1ccc(Br)cc1C)n(C)c(=O)n2C`, the inhibition came out at 19.4%.

For `COc1cc(N2CCC(N3CCN(C)CC3)CC2)ccc1Nc1ncc(Cl)c(Nc2ccccc2S(=O)(=O)C(C)C)n1`, the inhibition was 17.9%.

Take `O=c1cc(N2CCOCC2)oc2c(-c3ccccc3)cccc12`: the inhibition was 1.23%.
